Data on 51 compounds can be found in PubChem BioAssay AID1963576 (National Center for Advancing Translational Sciences (NCATS), 2024).

The whole screen tested about 46,000 compounds, of which about 60 (0.1%) were called active. A call without a number means that no potency is given here. About 3% were inconclusive and are not listed. Calls follow the shape of the dose curve; as a rule, active = well fitted inhibition curve with a large enough effect; inconclusive = small, poorly fitted or top-dose-only effect; inactive = no such curve, though single readings can be large or run the other way. This excerpt belongs to a sample that is enriched for actives.
Potency is read from the fitted curve at half-maximal effect.

This assay can be described thus: Primary qHTS assay for Inhibitors of ovarian cancer metastasis using an organotypic tumor microenvironment (TME) model. Also: nearly all actives have a fitted effect of over 65% in size.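 As to potency: count of GFP cancer cells still attached after washing and fixation.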 To be noted: SKOV3ip1-GFP adhesion/invasion on 3D omental model, fluorescence; series mostly up to 45.8 µM. An excerpt: PI: Ernst Lengyel MD., Ph.D. Department of Obstetrics and Gynecology, Section of Gynecologic Oncology University of Chicago Medicine, Chicago, Illinois. The tumor microenvironment (TME) is a key determinant of metastatic efficiency. We performed a quantitative high-throughput screen (qHTS) of diverse medicinal chemistry tractable scaffolds (44,420 compounds) and pharmacologically active small molecules (386 compounds) using a layered organotypic, robust assay representing the ovarian cancer metastatic TME. This 3D model contains primary human mesothelial cells, fibroblasts, and extracellular matrix, to which fluorescently labeled ovarian cancer cells are added. Initially, 100 compounds inhibiting ovarian cancer adhesion/invasion to the 3D model in a dose-dependent manner were identified. Of those, eight compounds were confirmed active in five high-grade serous ovarian cancer cell lines and were further validated in secondary in vitro and in vivo biological assays. […] Specifically, NCGC00117362 and PP-121 inhibited ovarian cancer adhesion, invasion, and proliferation, whereas milciclib inhibited ovarian cancer invasion and proliferation. […] To evaluate the clinical potential of NCGC00117362, structure - activity relationship studies were performed. […] The three compounds identified have promise as therapeutics for prevention and treatment of ovarian cancer metastasis.
PROTOCOL TABLE (as described by Inglese J, Shamu CE and Guy RK. 2007) SEQUENCE No. (e.g., 1, 2, 3, etc.); […] (e.g., Cells, Incubation, Reagent, etc.); VALUE; DESCRIPTION. 1; Cells; 4 uL; primary human omental fibroblast, black, clear bottom, low base, 1536-well Aurora assay plate. 2; Incubation; 48 hr; 37C. 3; Cells; 3 uL; 1,200 SKOV3ip1-GFP cells. 4; Compounds; 23nL; acoustic dispenser. 5; Incubation; 2 hr; room temperature. 6; Incubation; 16 hr; 37C. 7; Wash; 5 uL; 1x PBS. 8; Fixing; 5 uL; 4% paraformaldehyde (PFA). 9; Incubation; 15 min; room temperature 10; Wash, 5 uL; 1x PBS. 11; Detection; Fluorescence, excitation filter 488 nm, emission filter 509 nm. NOTES (numbers refer to Sequence numbers above) 1. For the 1,536-well format, 40 primary human omental fibroblasts and 400 mesothelial cells were seeded with 0.02 µg fibronectin and 0.02 µg collagen type I in 4 µL of growth media (2.3 mm2; Supplementary Fig. S1A). 2. Assay plates were incubated for 48 hours at 37 C. 3. After incubation, 1,200 SKOV3ip1-GFP were seeded in 3 µL of serum-free media (growth media minus FBS) on top of primary human omental cells. 4. Compounds or controls were added to each well immediately after the addition of the cancer cells. Compounds were screened in four doses (0.36-46 µmol/L), and the plates contained the positive control (Tomatine) in eight doses (0.035-75 µmol/L) and DMSO (equal volume controls) 5 - 6. The plates were incubated at room temperature for 2 hours and then at 37 degrees C for 16 hours. 7 - 10. Following incubation, the media were aspirated and each well washed with PBS (5 µL) and then fixed with 4% paraformaldehyde (PFA; 5 µL). After 15 minutes, the PFA solution was aspirated, PBS (5 µL) was added. 11. The number of GFP-labeled cells analyzed using a fluorescent cytometer TTP LabTech Acumen eX3 using 488 nm excitation filter and 509 nm emission filter. Data was normalized to the DMSO treated for negative and Tomatine treated wells for positive control. REFERENCES: Inglese J, Shamu CE and Guy RK, Reporting data from high throughput screening of small molecule libraries, Nature Chemical Biology, 2007, 3(8): 438-441. doi.org/10.1038/nchembio0807-438. Yasgar A, Shinn P, Jadhav A, Auld DS, Michael S, Zheng W, Austin CP, Inglese J and Simeonov A, Compound Management for Quantitative High-Throughput Screening. J. Assoc. Lab. Auto., 2008, 13: 79-89. doi: 10.1016/j.jala.2007.12.004.
On the technique in general: Quantitative high-throughput screening tests each substance at several concentrations.
With `CCOC(=O)c1c(NC(=O)c2cc(CC)on2)sc(C(C)=O)c1C`, the Potency entry was “inactive”.
For `Cc1cc2nc(NC(=O)c3ccc(S(=O)(=O)N4CCOCC4)cc3)sc2cc1C`, the Potency result was “inactive”.
For `CCOC(=O)C1CCN(c2ncnc3c2c(-c2ccccc2)cn3-c2cccc(C)c2)CC1` the value was “inactive”.
For `COCCCNC(=O)CN1C(=O)CSc2ccc(S(=O)(=O)N3CCOCC3)cc21` the value was “inactive”; for `CCN(CC)CCNC(=O)c1c(C)[nH]c(C=C2C(=O)Nc3ccc(F)cc32)c1C`, “inactive”; for `Cc1cccc(NC(=O)C2CCN(S(=O)(=O)c3c(C)noc3/C=C/c3ccco3)CC2)c1`, “inactive”.
For `CCN(Cc1ccccc1)C(=O)CCS(=O)(=O)c1ccc2c(c1)oc(=O)n2C` the value was “inactive”; for `Cc1n[nH]c(C)c1S(=O)(=O)N1CCCC(C(=O)Nc2ccc(Br)cc2)C1` (stereo unspecified), “inactive”; for `O=C(CN1c2ccccc2S(=O)(=O)c2ccccc21)Nc1cccc(C(F)(F)F)c1`, “inactive”.
For the compound `Cc1cccc(N2CCN(S(=O)(=O)c3ccc4[nH]c5c(c4c3)CCCCC5)CC2)c1C`, the Potency entry was “inactive”.
Under `CCc1ccccc1NC(=O)c1cnn(-c2ccc(F)cc2)c1C1CCNCC1` stands “inactive”; under `Cc1ccc(-n2c(SCC(=O)Nc3cccc(F)c3)nc3c(oc4ccccc43)c2=O)cc1C`, “inactive”; under `COC(=O)c1cc(NC(=O)c2sc3ccccc3c2Cl)cc(C(=O)OC)c1`, “inactive”.
For the compound `Cc1ccc(Cl)cc1NC(=O)NC1COc2ccccc2C1` (stereo unspecified), the Potency entry is “inactive”.
`CCCCS(=O)(=O)c1oc(-c2cccs2)nc1S(=O)(=O)c1ccccc1`: the Potency is 2510 nM (active).
Turning to `Cc1cccc(S(=O)(=O)c2cn(Cc3ccccc3)c3cc(N4CCOCC4)c(F)cc3c2=O)c1`, the Potency entry is “inactive”.
Take `CCCCCn1c(=O)[nH]c2cc(C(=O)Nc3cc(C)cc(C)c3)ccc2c1=O`: the Potency entry was “inactive”.
Turning to `Cc1ccc(C)c(Cn2c(C)c(CNCc3ccc(F)cc3)c(C(=O)O)c2C)c1`, the Potency entry was “inactive”.
Under `CC(C)Cn1c(=O)c2ccccc2n2c(CCC(=O)N3CCN(c4cccc(Cl)c4)CC3)nnc12` stands “inactive”.
`O=C(CCC(=O)N1CC2CCCN2c2ccccc21)NCc1ccccc1Cl` (stereo unspecified): the Potency entry is “inactive”.
Take `COc1ccc(C2(C#N)CCC(C(=O)O)CC2)cc1OC1CCCC1` (stereo unspecified): the Potency entry was “inactive”.
For the compound `Cc1cc(C)c2oc(C(=O)Nc3c(C(=O)Nc4ccccc4)oc4ccccc34)cc(=O)c2c1`, the Potency result was “inactive”.
For `CCOC(=O)C1CCC(CN(Cc2ccc(OC)cc2)S(=O)(=O)c2ccc(F)c(C(=O)Nc3cc(C)ccc3C)c2)CC1` (stereo unspecified) the value was “inactive”; for `CCSc1ncc(Cl)c(C(=O)Nc2cc(C)ccc2C)n1`, “inactive”.
Under `Cc1ccc(OC(=O)CSc2nnc(-c3cccs3)o2)cc1` stands “inactive”.
Take `CCc1ccccc1N1CC(c2nc3ccccc3n2CCCCOc2ccccc2)CC1=O` (stereo unspecified): the Potency result is “inactive”.
For the compound `CC(=O)OC[C@@H]1O[C@@H](n2ccc(=O)[nH]c2=O)[C@H](OC(C)=O)[C@H]1OC(C)=O`, the Potency entry is “inactive”.
Under `N#Cc1nc(/C=C/c2ccc(F)cc2)oc1NCc1ccc(F)cc1` stands “inactive”; under `CC(=O)O[C@]1(C(C)=O)CC[C@@H]2[C@@H]3C[C@H](C)C4=CC(=O)CC[C@]4(C)[C@H]3CC[C@@]21C`, “inactive”.
For `Cc1c(NC(=O)c2cc(=O)c3ccccc3o2)c(=O)n(-c2ccccc2)n1C` the value was “inactive”; for `COc1cc(Cl)c(NC(=O)C(NS(=O)(=O)c2cccs2)C(C)C)c(OC)c1` (stereo unspecified), “inactive”; for `CCCN1CCN(CCCNC(=O)Cn2nc(CC)n3c(cc4occc43)c2=O)CC1`, “inactive”.
Under `Cc1c(Cl)cccc1NC(=O)C1CCCN(c2ncnc3onc(C)c23)C1` (stereo unspecified) stands “inactive”.
In the case of `O=C(Nc1ccc(OC(F)(F)F)cc1)c1cc2c(=O)n3ccccc3nc2s1`, the Potency result was “inactive”.
Take `COc1ccc(CCNC(=O)c2cnc3sc(N4CCCCCC4)nn3c2=O)cc1OC`: the Potency entry is “inactive”.
Under `Cc1ccc2nc(N3CCN(c4cccc(Cl)c4)CC3)c3nnnn3c2c1` stands “inactive”; under `COC(=O)c1ccc(OC)c(Cn2c(=O)n(Cc3ccccc3)c(=O)c3c2c2cc(OC)ccc2n3C)c1`, “inactive”; under `CN(CC(=O)Nc1ccccc1F)S(=O)(=O)c1ccc2c(c1)c(=O)n(C)c(=O)n2C`, “inactive”.
Under `COc1cc2nc(SCC(=O)Nc3ccccc3F)n3nc(-c4ccccc4)nc3c2cc1OC` stands “inactive”; under `CN1CCN(C2(CNC(=O)COc3ccc(C(C)(C)C)cc3)CCCCC2)CC1`, “inactive”; under `COc1cccc(Nc2nc3ccccc3c3nncn23)c1`, “inactive”.
With `COc1ccc(-c2cc(C(=O)Nc3sc4c(c3C(N)=O)CCCC4)no2)cc1`, the Potency entry was “inactive”.
For `Cc1ccc(NC(=O)CCCn2c(=O)c3cccn3c3ccccc32)cc1Cl`, the Potency entry is “inactive”.
With `Cc1ccc(-c2nn3c(=O)cc(CN4CCN(C(=O)Nc5cccc(C(F)(F)F)c5)CC4)nc3s2)cc1`, the Potency entry is “inactive”.
Under `COc1ccc(/C=C/c2nc(C#N)c(NCc3ccc(F)cc3)o2)cc1OC` stands “inactive”; under `Cc1cccc(N2CCN(C(=O)c3cc4c(=O)oc5ccccc5c4s3)CC2C)c1` (stereo unspecified), “inactive”; under `O=C(CSc1cn(CC(=O)N2CCOCC2)c2ccccc12)Nc1ccccc1`, “inactive”.
Turning to `CCCCN(C)S(=O)(=O)c1ccc(C(=O)Nc2sc3c(c2C(N)=O)CC(C)(C)NC3(C)C)cc1`, the Potency entry was “inactive”.
Consider `CC(C)c1ccc(Cn2c(COc3ccccc3)nc3ccccc32)cc1`, for which the Potency result was “inactive”.
`CCOc1cc(C2C(C(=O)OC)=C(C)NC3=C2C(=O)c2ccccc23)ccc1O` (stereo unspecified): the Potency entry is “inactive”.
For `CC(C)(C)c1[nH]cnc1C=c1[nH]c(=O)c(=Cc2ccccc2)[nH]c1=O` the value was “inactive”.
